Measured values as given in PubChem BioAssay AID493152 (Sanford-Burnham Center for Chemical Genomics, 2011).
This is one part of the list. Active and inactive are the calls of the source.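 The calls were made as follows: active = inhibition reaching a set limit in any replicate at 20 µM, the limit being 80% of the first screen's; inactive = the rest.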

biological target: DNA dC->dU-editing enzyme APOBEC-3G (Homo sapiens) (UniProt Q9HC16); test: human A3G ssDNA deamination inhibition, hit confirmation – biochemical, fluorescence, single-stranded DNA substrate, single concentration (AID 493152); details: recombinant A3G ssDNA deaminase, UDG/FAM-TAMRA fluorescence; at 20 µM; stronger effect = higher value
Sequence (Q9HC16 whole entry, looked up): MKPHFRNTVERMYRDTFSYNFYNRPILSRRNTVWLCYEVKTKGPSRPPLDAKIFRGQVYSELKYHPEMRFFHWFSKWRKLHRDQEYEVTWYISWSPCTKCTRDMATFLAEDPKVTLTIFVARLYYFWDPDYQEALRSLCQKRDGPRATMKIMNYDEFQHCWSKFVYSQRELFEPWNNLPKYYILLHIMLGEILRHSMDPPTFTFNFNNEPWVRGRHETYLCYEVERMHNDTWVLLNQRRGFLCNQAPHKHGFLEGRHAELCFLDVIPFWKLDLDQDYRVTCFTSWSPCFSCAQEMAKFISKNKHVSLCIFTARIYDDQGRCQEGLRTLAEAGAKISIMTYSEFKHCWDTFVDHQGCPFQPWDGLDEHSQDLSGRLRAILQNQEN

How did the inhibition turn out when O=C1CC(Sc2ncn[nH]2)C(=O)N1c1ccccc1 (centres undefined) was run?
The inhibition was 40.4% (active).

How did the inhibition turn out when S=c1[nH]nc(-c2ccco2)n1/N=C/c1ccccc1 was run?
The inhibition was -3.73% (active).

For S=c1[nH]nc(-c2ccc(Cl)cc2)n1CC1CCCO1 (centres undefined), which inhibition is on record?
The inhibition was 55.9% (active).

Which inhibition does the source give for S=c1[nH]nc2c3c4c(sc3ncn12)CCCC4 here?
The inhibition was 80% (active).

Which inhibition does the source give for CC(=O)N(C1=C(Cl)C(=O)c2ccccc2C1=O)c1ccc(C(=O)O)cc1 here?
The inhibition was 99.2% (active).

How did the inhibition turn out when Cc1ccc(C(=O)c2c(NC(=O)c3ccccc3)sc(C)c2C)cc1 was run?
The inhibition was 24.2% (active).

Fc1ccc(Nc2nnns2)cc1 was tested. Which inhibition did it give?
Its inhibition is 23.7% (active).

Which inhibition does the source give for S=c1[nH]nc(NCCc2ccccc2)s1 here?
Its inhibition is 81.5% (active).

With COc1ccc(OCc2n[nH]c(=S)n2N)cc1 as the compound, how does the inhibition read?
Its inhibition is 56.2% (active).

With CCOc1ccc(NC(=O)Nc2cc(C)on2)cc1 as the compound, how does the inhibition read?
The inhibition was 0.05% (inactive).

How did the inhibition turn out when Cn1c2ccccc2c(=O)c2c(=O)n(Cc3ccco3)c(COc3ccccc3)nc21 was run?
Its inhibition is 22% (inactive).

How did the inhibition turn out when Cc1ccc(NC(=O)c2sc3nc(N)c(C#N)cc3c2N)cc1 was run?
Its inhibition is -7.68% (inactive).

COc1cccc(C(=O)CC(=O)C(=O)Nc2ccc([N+](=O)[O-])cc2C)c1 was tested. Which inhibition did it give?
The inhibition was 2.17% (inactive).

COc1ccc(OCc2nnc3n2N=C(c2ccccc2)C(CC(=O)O)S3)cc1 (centres undefined) was tested. Which inhibition did it give?
The inhibition was 27.3% (active).

For S=c1[nH]nc(-c2cc(-c3ccccc3)n[nH]2)n1/N=C/c1c2ccccc2cc2ccccc12, which inhibition is on record?
Its inhibition is 8.05% (inactive).

With Cc1cccc(-n2c(N)c(C(=O)N3CCN(C)CC3)sc2=S)c1 as the compound, how does the inhibition read?
The inhibition was 77.7% (active).

Which inhibition does the source give for Cc1nc2scc(-c3cccs3)c2c(=O)n1N here?
Its inhibition is 0.32% (inactive).

How did the inhibition turn out when C=C(C)C(=O)Nc1cccc(C2=NOC3(C2)C[C@H](C(N)=O)N(C(=O)C(c2ccccc2)c2ccccc2)C3)c1 (some centres undefined) was run?
Its inhibition is 44.3% (active).

For Fc1ccccc1/C=N/n1c(-c2cccnc2)n[nH]c1=S, which inhibition is on record?
Its inhibition is 84.9% (active).

With CCOC(=O)c1sc(=S)n2c1[nH]c(=O)c1ccc(C(=O)OC)cc12 as the compound, how does the inhibition read?
Its inhibition is 7.15% (inactive).

O=C1C=CC(=O)N1c1ccc(N2CCCCC2)cc1 was tested. Which inhibition did it give?
Its inhibition is 91% (active).

For Cc1ccnc(-n2sc3ccccc3c2=O)n1, which inhibition is on record?
Its inhibition is 55.1% (active).

Cc1cc(-c2n[nH]c(=S)n2/N=C/c2ccco2)n[nH]1 was tested. Which inhibition did it give?
Its inhibition is 58.5% (active).

With COc1ccc2[nH]c(=S)cc(C)c2c1 as the compound, how does the inhibition read?
Its inhibition is 74.7% (active).
